# In PubChem BioAssay AID2501 (Southern Research Specialized Biocontainment Screening …, 2010):
# Screen size: about 2,200 compounds; about 1,200 (55%) were called active. Cut-off not given; nearly all actives show IC50 up to about 92 µM. So high a share suggests a set chosen from earlier hits. The list shows a part of the results.
# Experiment: counter assay for TAg ATPase ADP read-out – biochemical, ADP-Hunter, fluorescence, counter-screen (AID 2501);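 further: purified T antigen ATPase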
# Details: series mostly up to 100 µM
row,Structure (SMILES),IC50
1,Cc1ccc2oc(C(=O)Nc3nonc3C)c(C)c2c1,inactive
2,O=C(O)/C=C/c1ccc(O)c(O)c1,6.76 µM (active)
3,COc1cc(C2NC(=S)NC(C)=C2C(=O)Nc2cc(C)cc(C)c2)ccc1O (stereo unspecified),inactive
4,C=CCn1c(SCC(=O)c2ccc(O)c(O)c2)nnc1-c1cccnc1,8.61 µM (active)
5,CCN=C(Nc1ccc2c(c1)OCO2)SC1CC(=O)N(c2ccc(OC)cc2)C1=O (stereo unspecified),inactive
6,C=CS(=O)c1sc(Cl)c(N2CCOCC2)c1[N+](=O)[O-] (stereo unspecified),inactive
7,CC(C)(C)c1ccc(OCCC(=O)NNC(=O)c2ccccc2)cc1,41.8 µM (active)
8,CCOC(=O)c1ccc(-c2c(-c3ccc4c(c3)OCO4)noc2-c2ccsc2)cc1F,inactive
9,Cc1ccc(CN2CCN(Cc3cn[nH]c3-c3cccc(F)c3)CC2CCO)o1 (stereo unspecified),inactive
10,CN(CCc1cn[nH]c1)Cc1nc(Cc2ccccc2F)no1,inactive
11,CCNc1ccc(Br)cc(C(=O)/C=C/c2ccc(Cl)cc2Cl)c1=O,inactive
12,COc1ccc(N=Cc2nc(-c3ccccc3)oc2OC(C)=O)cc1,inactive
13,Cc1c(N2C(=O)/C(=C\c3ccccc3O)SC2=S)c(=O)n(-c2ccccc2)n1C,54.7 µM (active)
14,O=C(N/N=C/c1c[nH]c2ccccc12)c1ccc(O)c(O)c1,7.17 µM (active)
15,O=C(Nc1nc(-c2ccco2)c(-c2ccco2)s1)c1ccco1,inactive
16,Cc1ccc(S(=O)(=O)N2CCN(CC(=O)N/N=C\c3ccc(O)c(O)c3)CC2)cc1,3.2 µM (active)

row,Structure (SMILES),IC50
1,O=C(O)C1OC(Oc2c(-c3ccc(O)c(O)c3)oc3cc(O)cc(O)c3c2=O)C(O)C(O)C1O (stereo unspecified),8.72 µM (active)
2,CC(/C=C1\SC(=S)N(CCCC(=O)Nc2ccc(C(=O)O)c(O)c2)C1=O)=C\c1ccccc1,inactive
3,O=C(Cn1sc2ccccc2c1=O)NC12CC3CC(CC(C3)C1)C2,inactive
4,O=c1[nH][nH]c(=S)n1C1CCCCC1,inactive
5,Oc1ccc(-c2csc(Nc3ccccn3)n2)cc1O,11.2 µM (active)
6,Cc1cc(=O)c2ccccc2s1,inactive
7,COc1ccc(/C=N/NC(=O)c2ccoc2C)cc1O,5.08 µM (active)
8,Oc1ccc(-c2nc(-c3ccc(O)c(O)c3)cs2)cc1,17.4 µM (active)
9,COc1cc(/C=C(\C#N)c2nc3ccccc3n2C)cc(OC)c1O,6.31 µM (active)
10,Cc1cc(C)n(CCc2nc(-c3ccco3)cs2)n1,inactive
11,Cc1nc2ccccc2c(=O)n1/N=C/c1cn(-c2ccccc2)nc1-c1cccs1,inactive
12,Cc1ccc(C(C(=O)NCc2ccc(F)cc2)N(CCCO)C(=O)C2COc3ccccc3O2)o1 (stereo unspecified),inactive
13,O=C(COc1cccc(C(F)(F)F)c1)N1CCN(c2ccc(O)cc2)CC1,15.1 µM (active)
14,COc1cc(C(=O)N/N=C2\CCS(=O)(=O)c3ccc(F)cc32)cc(OC)c1OC,inactive
15,Cc1c(NC(=O)COC(=O)COc2ccc(Nc3ccccc3)cc2)c(=O)n(-c2ccccc2)n1C,8.78 µM (active)
